This passage reports corrected activity, negative = more killing and z-score results from PubChem BioAssay AID1508625 (Wald Lab, School of Medicine, Case Western Reserve …, 2021).

Structures are written as SMILES.

A short description of the assay: small molecules boosting NK-mediated OVCAR3 lysis – imaging, primary NK cells, calcein-AM imaging, primary screen (AID 1508625).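 Further: compound given to NK cells 16 h before adding targets at 1.5 to 1 ratio.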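 On z-score: more negative robust z means stronger NK killing of tumor cells.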 The conditions noted are these: OVCAR3 lysis by primary NK cells, at 5 µM; z-score: measured here: robust Z-score, single-point normalisation.

Take `O=C(NCC1CCCO1)c1ccc(COc2ccc(Cl)cc2)cc1` (stereo unspecified): the corrected activity, negative = more killing was -2.84% and the z-score is -1.58.
Take `CC(C)(C)NC(=O)CSc1nc2ccc(Cl)cc2o1`: the corrected activity, negative = more killing was -2.67% and the z-score is -0.828.
As for `CCOc1ccc(-c2n[nH]c(C(=O)NN=Cc3cccnc3)c2C)cc1`, the corrected activity, negative = more killing was -3.11% and the z-score is -1.36.
On the same counts, the results for `Cc1sc2c(c1C)c(=O)n(CCc1ccccc1)c(=O)n2Cc1cccc([N+](=O)[O-])c1` are -2.58% and -0.733.
On to `CC(=O)Nc1cccc(N=Cc2cc(Cc3ccccc3)cc([N+](=O)[O-])c2O)c1`, for which the corrected activity, negative = more killing is -1.97% and the z-score is -0.698.
For `Cc1ccc(-n2c(O)c(C=C3C=Nc4ccccc43)sc2=O)cc1`, in that order: -3.36% and -1.74.
On to `Cc1ccc(-n2cnc3cc(C(=O)NCC4CCCO4)ccc32)cc1Cl` (stereo unspecified), for which the corrected activity, negative = more killing was -0.997% and the z-score was -0.269.
For `CCOc1ccc(S(=O)(=O)Nc2ccc(OC(F)(F)F)cc2)c2cccnc12`, in that order: -1.89% and -0.602.
Consider `C#CCN1C(=O)C(O)(CC(=O)c2ccc(OC)c(OC)c2)c2cc(Br)ccc21` (stereo unspecified), for which the corrected activity, negative = more killing was -5.04% and the z-score is -1.51.
On to `O=C1OC(c2ccccc2Cl)=NC1=Cc1cccs1`, for which the corrected activity, negative = more killing is -0.515% and the z-score was -0.219.
On the same counts, the results for `NC(C(=O)O)C(O)c1cccc([N+](=O)[O-])c1` (stereo unspecified) are -0.723% and -0.224.
On the same counts, the results for `Nc1nc(OCC(F)(F)F)cc(OCC(F)(F)F)n1` are -6.92% and -1.46.
As to `COC(=O)c1cc(NC(=O)C2(S(=O)(=O)c3ccc(C)cc3)CC2)cc(C(=O)OC)c1`, the corrected activity, negative = more killing was -4.1% and the z-score is -1.16.
Take `O=C(c1cc(-c2ccc3c(c2)OCO3)nc2ccccc12)N1CCN(Cc2ccc3c(c2)OCO3)CC1`: the corrected activity, negative = more killing was -3.33% and the z-score was -1.37.
As for `O=C(Nc1c[nH]c(=O)[nH]c1=O)c1ccc(N2C(=O)C3C4C=CC(C4)C3C2=O)cc1` (stereo unspecified), the corrected activity, negative = more killing was 0.344% and the z-score is 0.184.
Take `COc1cc2c(cc1NCc1ccccn1)oc1ccccc12`: the corrected activity, negative = more killing is -2.51% and the z-score is -1.12.
For `COc1ccccc1N1C(=O)C2C(C(C)=O)=NN(c3ccc(Cl)cc3)C2C1=O` (stereo unspecified), in that order: -1.87% and -0.704.
Take `COc1ccc(N2C3=C(C(=O)CC(C)(C)C3)C(c3cccc(F)c3)C3=C2CC(C)(C)CC3=O)c(OC)c1`: the corrected activity, negative = more killing is -1.83% and the z-score is -0.581.
On the same counts, the results for `CC1(C)CC(c2csc(N)n2)CCO1` (stereo unspecified) are -2.99% and -1.14.
Consider `CCC(=O)Nc1ccccc1C(=O)C(=O)Nc1ccccc1`, for which the corrected activity, negative = more killing is -1% and the z-score was -0.557.
On the same counts, the results for `COC(=O)c1conc1-c1ccccc1OC` are -3.1% and -1.35.
On to `O=C1C2CCCCC2C(=O)N1c1cccc2ccccc12` (stereo unspecified), for which the corrected activity, negative = more killing was -3.38% and the z-score was -0.712.
On the same counts, the results for `COc1ccccc1N1CCN(C(=O)c2ccc(Cn3c(=S)[nH]c4cc5c(cc4c3=O)OCO5)cc2)CC1` are -5.34% and -1.42.
`Cc1cccc(OCCn2c(=N)n(CC(N)=O)c3ccccc32)c1`: the corrected activity, negative = more killing is -6.66% and the z-score was -1.99.
On the same counts, the results for `Cc1nn(C(=O)c2cccnc2)c(C)c1Sc1ccc(Cl)cc1` are -1.68% and -0.87.
`Cc1ccc(C(=O)Nc2ccc(NC(=O)c3ccc(C(C)(C)C)cc3)cc2)cc1[N+](=O)[O-]`: the corrected activity, negative = more killing was -2.5% and the z-score is -0.888.
On to `CCC(CC)NC(=O)c1cccc(OC)c1OC`, for which the corrected activity, negative = more killing is -0.109% and the z-score was -0.0486.
As to `Cc1oc(-c2cccc(Br)c2)nc1CN1CCC(C(=O)NC(C)CCc2ccccc2)CC1` (stereo unspecified), the corrected activity, negative = more killing was -7.41% and the z-score is -2.
With `O=CN1CCN(c2nc3ccccc3nc2C(F)(F)F)CC1`, the corrected activity, negative = more killing is -2.49% and the z-score is -1.02.
In the case of `Cc1ccc(-c2cc(C(=O)NN=Cc3cccnc3)[nH]n2)cc1`, the corrected activity, negative = more killing is -3.53% and the z-score is -1.54.
As to `OCCNCCCOc1ccccc1F`, the corrected activity, negative = more killing is -1.78% and the z-score is -0.566.
Consider `O=C(CC1Sc2ccccc2NC1=O)Nc1ccc2c(c1)OCO2` (stereo unspecified), for which the corrected activity, negative = more killing is -2.14% and the z-score is -0.818.
For the compound `c1cncc(CNC23CC4CC(CC(C4)C2)C3)c1`, the corrected activity, negative = more killing is -3.27% and the z-score was -1.04.
For `CCC(=O)Nc1ccc(Cl)c(NC(=O)COc2ccc(Br)cc2)c1`, in that order: -0.00546% and -0.00304.
Regarding `O=C1c2ccccc2C(=O)N1CCCCCCN1CCN(c2cccc(Cl)c2)CC1`, the corrected activity, negative = more killing is -4.02% and the z-score was -0.848.
On the same counts, the results for `Cc1ccc(-c2nc3ccccc3c(C(=O)O)c2C)cc1` are -2.28% and -1.18.
Consider `COc1ccc(OC)c(NC(=O)CSc2nc3c([nH]c4ccccc43)c(=O)n2C)c1`, for which the corrected activity, negative = more killing was -8.66% and the z-score was -2.15.
`CC(C(=O)NCCCN1CCOCC1)c1ccc([N+](=O)[O-])cc1` (stereo unspecified): the corrected activity, negative = more killing was -5.52% and the z-score is -3.07.
Turning to `CCCCN(C(=O)c1cnc2n(c1=O)CCS2)c1ccccc1`, the corrected activity, negative = more killing was -5.28% and the z-score is -1.68.
Take `CCOC(=O)CC(NCc1ccc(Cl)c([N+](=O)[O-])c1)c1cccs1` (stereo unspecified): the corrected activity, negative = more killing was -7.84% and the z-score is -2.12.
Turning to `CC(Oc1cccc(Cl)c1)C(=O)ON=C(N)c1ccncc1` (stereo unspecified), the corrected activity, negative = more killing is 0.422% and the z-score is 0.235.
In the case of `O=C(NCc1cccc(Cl)c1)c1ccc2c(=O)n(Cc3cccc(Br)c3)c(=S)[nH]c2c1`, the corrected activity, negative = more killing was -6.41% and the z-score was -2.04.
On the same counts, the results for `COc1cc(C=Nc2ccc(Oc3ccccc3)cc2)ccc1OC(C)=O` are -3.39% and -1.34.
